Test results: PubChem BioAssay AID1159580 (chemical genetic matrix, 2015)
Among all 5,500 compounds or so, about 2,000 (36%) were called active. Another 18% or so got no clear call; they are omitted. No stated cut-off is given here; in the data, active means normalized growth mostly below about 0.91 (no sharp cut-off); inconclusive means no clear call, values can overlap the other calls; inactive means mostly above about 0.92. Some of the results follow.

Experiment: chemical genetic growth profiling, strain panel (AID 1159580);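 further: tested at 20 µM; growth read once vehicle control cultures reached saturation at 30 °C; 1 = growth at the plate median or of vehicle wells; lower values mean less growth of the strain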
Details: growth OD

Measured: normalized growth

O=C(O)c1cc2ccccc2[nH]1
inactive: S. cerevisiae deletion strains, locus YJR075W, strain HOC1, hits give low values 1.01 | S. cerevisiae deletion strains, locus YKL009W, strain mrt4, hits give low values 0.991 | S. cerevisiae deletion strains, locus YKL068W, hits give low values 1 | S. cerevisiae deletion strains, locus YKL085W, strain MDH1 (second series), hits give low values 1.02 | S. cerevisiae deletion strains, locus YKL085W, strain MDH1, hits give low values 1.02 | S. cerevisiae deletion strains, locus YKL160W, strain elf1, hits give low values 0.972 | S. cerevisiae deletion strains, locus YKL190W, strain CNB1, hits give low values 1 | S. cerevisiae deletion strains, locus YKR001C, strain vps1, hits give low values 1.02 | S. cerevisiae deletion strains, locus YKR026C, strain gcn3, hits give low values 0.961 | S. cerevisiae deletion strains, locus YKR091W, strain srl3, hits give low values 0.98 | S. cerevisiae deletion strains, locus YLL001W, strain dnm1, hits give low values 0.974 | S. cerevisiae deletion strains, locus YLL026W, hits give low values 1 | S. cerevisiae deletion strains, locus YLL041C, strain sdh2, hits give low values 0.989 | S. cerevisiae deletion strains, locus YLR027C, strain aat2, hits give low values 0.993 | S. cerevisiae deletion strains, locus YLR039C, strain RIC1, hits give low values 1.01 | S. cerevisiae deletion strains, locus YLR058C, strain SHM2, hits give low values 1.01 | S. cerevisiae deletion strains, locus YLR102C, strain apc9, hits give low values 1.02 | S. cerevisiae deletion strains, locus YLR113W, strain HOG1, hits give low values 0.95 | S. cerevisiae deletion strains, locus YLR221C, strain rsa3, hits give low values 0.989 | S. cerevisiae deletion strains, locus YLR258W, strain gsy2, hits give low values 0.989 | S. cerevisiae deletion strains, locus YLR262C, strain YPT6 (second series), hits give low values 0.991 | S. cerevisiae deletion strains, locus YLR262C, strain YPT6, hits give low values 1.05 | S. cerevisiae deletion strains, locus YLR268W, strain sec22, hits give low values 1.01 | S. cerevisiae deletion strains, locus YLR320W, strain mms22, hits give low values 1.01 | S. cerevisiae deletion strains, locus YLR330W, strain CHS5, hits give low values 1.01 | S. cerevisiae deletion strains, locus YLR342W, strain FKS1 (second series), hits give low values 0.993 | S. cerevisiae deletion strains, locus YLR342W, strain FKS1, hits give low values 0.991 | S. cerevisiae deletion strains, locus YLR357W, strain rsc2, hits give low values 0.983 | S. cerevisiae deletion strains, locus YLR370C, strain arc18, hits give low values 0.989 | S. cerevisiae deletion strains, locus YLR371W, strain rom2, hits give low values 1.01 | S. cerevisiae deletion strains, locus YLR384C, strain iki3, hits give low values 0.976 | S. cerevisiae deletion strains, locus YLR418C, strain cdc73, hits give low values 1.01 | S. cerevisiae deletion strains, locus YML016C, strain PPZ1, hits give low values 1.01 | S. cerevisiae deletion strains, locus YML032C, strain rad52, hits give low values 1 | S. cerevisiae deletion strains, locus YML120C, strain ndi1, hits give low values 0.979 | S. cerevisiae deletion strains, locus YML124C, strain tub3, hits give low values 1.01 | S. cerevisiae deletion strains, locus YMR058W, strain fet3, hits give low values 0.975 | S. cerevisiae deletion strains, locus YMR078C, strain ctf18, hits give low values 1.02 | S. cerevisiae deletion strains, locus YMR125W, strain sto1, hits give low values 0.941 | S. cerevisiae deletion strains, locus YMR129W, hits give low values 0.987 | S. cerevisiae deletion strains, locus YMR205C, strain PFK2, hits give low values 1.02 | S. cerevisiae deletion strains, locus YMR223W, strain ubp8, hits give low values 1.01 | S. cerevisiae deletion strains, locus YMR231W, strain pep5, hits give low values 1 | S. cerevisiae deletion strains, locus YMR263W, strain SAP30, hits give low values 1.01 | S. cerevisiae deletion strains, locus YMR307W, strain GAS1, hits give low values 1.04 | S. cerevisiae deletion strains, locus YNL067W, strain RPL9B, hits give low values 1.01 | S. cerevisiae deletion strains, locus YNL071W, strain lat1, hits give low values 0.986 | S. cerevisiae deletion strains, locus YNL128W, strain TEP1, hits give low values 1 | S. cerevisiae deletion strains, locus YNL153C, strain GIM3, hits give low values 1.01 | S. cerevisiae deletion strains, locus YNL183C, strain NPR1, hits give low values 0.915 | S. cerevisiae deletion strains, locus YNL209W, strain ssb2, hits give low values 0.984 | S. cerevisiae deletion strains, locus YNL233W, strain BNI4, hits give low values 1 | S. cerevisiae deletion strains, locus YNL248C, strain rpa49, hits give low values 0.954 | S. cerevisiae deletion strains, locus YNL250W, strain rad50, hits give low values 1 | S. cerevisiae deletion strains, locus YNL271C, strain bni1, hits give low values 1.01 | S. cerevisiae deletion strains, locus YNL298W, strain CLA4, hits give low values 1 | S. cerevisiae deletion strains, locus YNL307C, strain MCK1, hits give low values 1.02 | S. cerevisiae deletion strains, locus YNL322C, strain KRE1 (second series), hits give low values 0.979 | S. cerevisiae deletion strains, locus YNL322C, strain KRE1, hits give low values 1.02 | S. cerevisiae deletion strains, locus YNR049C, strain mso1, hits give low values 0.983 | S. cerevisiae deletion strains, locus YNR052C, strain pop2, hits give low values 1.02 | S. cerevisiae deletion strains, locus YOL006C, strain TOP1, hits give low values 1.04 | S. cerevisiae deletion strains, locus YOL012C, strain htz1 1.07 | S. cerevisiae deletion strains, locus YOL147C, strain pex11, hits give low values 1.01 | S. cerevisiae deletion strains, locus YOR001W, strain rrp6, hits give low values 0.963 | S. cerevisiae deletion strains, locus YOR061W, strain CKA2, hits give low values 1.01 | S. cerevisiae deletion strains, locus YOR069W, strain VPS5, hits give low values 0.991 | S. cerevisiae deletion strains, locus YOR070C, strain gyp1, hits give low values 0.999 | S. cerevisiae deletion strains, locus YOR080W, strain dia2, hits give low values 0.99 | S. cerevisiae deletion strains, locus YOR083W, strain WHI5, hits give low values 0.967 | S. cerevisiae deletion strains, locus YOR106W, strain vam3, hits give low values 0.972 | S. cerevisiae deletion strains, locus YOR136W, strain idh2, hits give low values 1.02 | S. cerevisiae deletion strains, locus YOR144C, strain elg1, hits give low values 1.02 | S. cerevisiae deletion strains, locus YOR184W, strain ser1, hits give low values 1 | S. cerevisiae deletion strains, locus YOR231W, strain MKK1, hits give low values 0.995 | S. cerevisiae deletion strains, locus YOR265W, strain rbl2, hits give low values 0.991 | S. cerevisiae deletion strains, locus YOR270C, strain vph1, hits give low values 0.974 | S. cerevisiae deletion strains, locus YOR290C, strain snf2, hits give low values 0.955 | S. cerevisiae deletion strains, locus YOR316C, strain cot1, hits give low values 1.02 | S. cerevisiae deletion strains, locus YPL051W, strain arl3, hits give low values 0.979 | S. cerevisiae deletion strains, locus YPL055C, strain LGE1, hits give low values 0.998 | S. cerevisiae deletion strains, locus YPL078C, strain atp4, hits give low values 0.948 | S. cerevisiae deletion strains, locus YPL106C, strain sse1, hits give low values 0.972 | S. cerevisiae deletion strains, locus YPL240C, strain hsp82, hits give low values 0.997 | S. cerevisiae deletion strains, locus YPL241C, strain CIN2, hits give low values 1.06 | S. cerevisiae deletion strains, locus YPL256C, strain CLN2, hits give low values 1 | S. cerevisiae deletion strains, locus YPR119W, strain clb2, hits give low values 1 | S. cerevisiae deletion strains, locus YPR141C, strain kar3, hits give low values 0.996 | S. cerevisiae deletion strains, locus YPR163C, strain tif3, hits give low values 1.01 | S. cerevisiae deletion strains, locus YPR167C, strain met16, hits give low values 1.02 | S. cerevisiae deletion strains, strain wtn01, hits give low values 1.01 | S. cerevisiae strains, strain wild type, hits give low values 0.994
